# Assay results taken from PubChem BioAssay (EPA / NIEHS).
# Results filed as inconclusive are left out. More than one record can exist for a structure, and the calls need not agree. The source made the active and inactive calls. Rule for the calls, unless noted: active = hit-call score of the fitted dose curve at least 0.9, where 1 is the maximum; inactive = score below 0.9.
# How the values were obtained:
# [1] = target: human RAR-related Orphan Receptor beta (RORb), RORB (gene 6096) (UniProt Q92753); assay: ATG_RORb_TRANS: Attagene TRANS-FACTORIAL HepG2 Assay for human RAR-related Orphan Receptor beta (RORb) (AID 2283010; active = hit-call score of the fitted dose curve at least 0.9, where 1 is the maximum;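 for AC50: potency for increased reporter mRNA meaning activation of RORb-Gal4 chimera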)
# Method in brief: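 Multiplexed transcription-factor reporter assay: HepG2 cells transiently carrying NR-Gal4/GAL4-UAS constructs, 24 h treatment, mRNA quantified by RT-PCR plus capillary electrophoresis fluorescence; activity scored as induction over DMSO.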
# [2] = target: Retinoic acid receptor RXR-alpha (Homo sapiens) (UniProt P19793); assay: ATG_RXRa_TRANS: Attagene TRANS-FACTORIAL HepG2 Assay for human Retinoid X Receptor alpha (RXRa) (AID 2283012; active = hit-call score of the fitted dose curve at least 0.9, where 1 is the maximum)
# Method in brief: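 Chimeric NR-GAL4 trans-activation in HepG2, 24 h treatment; reporter transcripts quantified by fluorescence on capillary electrophoresis, analysed for upward change from DMSO.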
# [3] = target: human Retinoid X Receptor beta (RXRb), RXRB (gene 6257) (UniProt P28702); assay: ATG_RXRb_TRANS: Attagene TRANS-FACTORIAL HepG2 Assay for human Retinoid X Receptor beta (RXRb) (AID 2283013; active = hit-call score of the fitted dose curve at least 0.9, where 1 is the maximum)
# Method in brief: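 After a 24 h incubation with test chemical, transfected HepG2 cells carrying NR-Gal4 fusions and GAL4-UAS reporter transcription units yield RNA whose reporter cDNA is FAM-labelled, HpaI-cut and sized by capillary electrophoresis; increases over DMSO are scored.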
# [4] = read-out: E-selectin (Homo sapiens) (UniProt P16581); assay: BSK_3C_Eselectin: BioMAP Diversity Plus: 3C Assay for Eselectin Biomarker Activity (AID 2283015); details: primary human endothelial cells (HUVEC); actives raise or lower the signal;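 for outcome: cell surface E-selectin protein quantified by ELISA 24 h after dosing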
# Method in brief: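 Human vascular endothelium from umbilical vein is exposed to test chemicals for 24 h. E-selectin levels are read by ELISA and compared with DMSO controls.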
# [5] = read-out: Interleukin-1 alpha (IL1a), IL1A (gene 3552); assay: BSK_BE3C_IL1a: BioMAP Diversity Plus: BE3C Assay for Interleukin-1 alpha (IL1a) Biomarker Activity (AID 2283016); details: primary human bronchial epithelial cells; actives raise or lower the signal
# Method in brief: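 Measured in human lung primary bronchial epithelial cells: IL-1a by ELISA at 24 h after dosing, with bidirectional fitting against DMSO.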
# [6] = read-out: Monocyte Chemoattractant Protein-1 (MCP1), CCL2 (gene 6347); assay: BSK_3C_MCP1: BioMAP Diversity Plus: 3C Assay for Monocyte Chemoattractant Protein-1 (MCP1) Biomarker Activity (AID 2283017); details: primary human endothelial cells (HUVEC); actives raise or lower the signal
# Method in brief: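 Endothelial cells from human umbilical vein are dosed with chemical, cultured 24 h, then assayed for MCP-1 by ELISA; both increases and decreases are modelled against DMSO controls.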
# [7] = read-out: Monocyte Chemoattractant Protein-1 (MCP1), CCL2 (gene 6347); assay: BSK_4H_MCP1: BioMAP Diversity Plus: 4H Assay for Monocyte Chemoattractant Protein-1 (MCP1) Biomarker Activity (AID 2283018); details: primary human endothelial cells (HUVEC); actives raise or lower the signal
# Method in brief: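 Primary human umbilical vein endothelium is exposed to chemical for 24 h before MCP-1 is assayed by ELISA. Concentration-response fitted bidirectionally relative to DMSO.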
# [8] = read-out: Interleukin-8 (IL8), CXCL8 (gene 3576); assay: BSK_3C_IL8: BioMAP Diversity Plus: 3C Assay for Interleukin-8 (IL8) Biomarker Activity (AID 2283020); details: primary human endothelial cells (HUVEC); actives raise or lower the signal
# Method in brief: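 Using DMSO-treated wells as the baseline, bidirectional curve fitting was applied to ELISA-measured IL-8 from human umbilical vein endothelial cultures sampled 24 h after compound addition.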
# [9] = read-out: Monokine induced gamma interferon (MIG), CXCL9 (gene 4283); assay: BSK_3C_MIG: BioMAP Diversity Plus: 3C Assay for Monokine induced gamma interferon (MIG) Biomarker Activity (AID 2283021); details: primary human endothelial cells (HUVEC); actives raise or lower the signal
# Method in brief: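 ELISA-measured MIG in dosed HUVEC 3C cultures at 24 h, analysed by bidirectional fitting with DMSO defining baseline activity.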
# [10] = target: human Vitamin D Receptor (VDR), VDR (gene 7421) (UniProt P11473); assay: ATG_VDR_TRANS: Attagene TRANS-FACTORIAL HepG2 Assay for human Vitamin D Receptor (VDR) (AID 2283022; active = hit-call score of the fitted dose curve at least 0.9, where 1 is the maximum)
# Method in brief: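 Fluorescence of labelled reporter cDNA fragments, resolved by capillary electrophoresis, gives mRNA induction after 24 h treatment of HepG2 cells carrying transfected Gal4-fusion reporter units. Activity is fitted in the positive direction with DMSO as baseline.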
# [11] = BSK_3C_SRB: Viability Assessment in the BioMAP Diversity Plus: 3C Assay (AID 2283023); details: primary human endothelial cells (HUVEC);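 note: cells read 24 h after compound dosing; fitted both ways against DMSO so a hit may be signal rise or drop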
# Method in brief: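 Cells were dosed with chemical, cultured 24 h, fixed with 10% TCA, stained with 0.1% SRB and read at 560 nm. Human umbilical vein endothelium was used; DMSO served as negative control and baseline.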
# [12] = read-out: Matrix Metallopeptidase 1 (MMP1), MMP1 (gene 4312); assay: BSK_BE3C_MMP1: BioMAP Diversity Plus: BE3C Assay for Matrix Metallopeptidase 1 (MMP1) Biomarker Activity (AID 2283024); details: primary human bronchial epithelial cells; actives raise or lower the signal
# Method in brief: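 In this multiplexed primary-cell system, human bronchial epithelium received chemicals for 24 h before an ELISA for MMP1. Values reflect bidirectional fits normalised to the DMSO baseline.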
# [13] = BSK_3C_Vis: BioMAP Diversity Plus: 3C Assay for Morphology Visualization (AID 2283025); details: primary human endothelial cells (HUVEC);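 note: fitted both ways so gain or loss versus DMSO counts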
# Method in brief: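 Light-microscopy morphology readout, 24 h exposure, human primary umbilical vein endothelium; analysed relative to DMSO with bidirectional fitting.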
# [14] = read-out: Pselectin, SELP (gene 6403); assay: BSK_4H_Pselectin: BioMAP Diversity Plus: 4H Assay for Pselectin Biomarker Activity (AID 2283026); details: primary human endothelial cells (HUVEC); actives raise or lower the signal
# Method in brief: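 Bidirectional fits against DMSO gave the endpoint. Cells: primary human umbilical vein endothelium, chemical-treated for 24 h before ELISA detection of P-selectin.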
# [15] = BSK_4H_SRB: Viability Assessment in the BioMAP Diversity Plus: 4H Assay (AID 2283027); details: primary human endothelial cells (HUVEC);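 note: cells exposed to compound for 24 h before staining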
# Method in brief: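 HUVEC, 24 h post-dose; 10% TCA fix, 0.1% SRB stain, A560 nm. Total protein = overt cytotoxicity, parallel to biomarker read. Bidirectional fit vs DMSO baseline.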
# [16] = BSK_BE3C_SRB: Viability Assessment in the BioMAP Diversity Plus: BE3C Assay (AID 2283028); details: primary human bronchial epithelial cells;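 for AC50: fitted both ways so AC50 may mark signal gain or loss versus DMSO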
# Method in brief: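 Overt cytotoxicity was assessed as total protein in confluent human primary bronchial epithelial cultures 24 h after chemical addition, using 0.1% sulforhodamine B staining read at 560 nm.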
# [17] = read-out: Thrombomodulin, THBD (gene 7056); assay: BSK_3C_Thrombomodulin: BioMAP Diversity Plus: 3C Assay for Thrombomodulin Biomarker Activity (AID 2283029); details: primary human endothelial cells (HUVEC); actives raise or lower the signal
# Method in brief: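 In a multiplexed primary-cell system, human umbilical vein endothelium received chemical and was assayed 24 h later for thrombomodulin by ELISA. Parallel cultures were SRB-stained (0.1% SRB after 10% TCA fixation, read at 560 nm) to flag cytotoxicity.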
# [18] = target: human Thyroid Receptor alpha (THRa1), THRA (gene 7067) (UniProt P10827); assay: ATG_THRa1_TRANS: Attagene TRANS-FACTORIAL HepG2 Assay for human Thyroid Receptor alpha (THRa1) (AID 2283014; active = hit-call score of the fitted dose curve at least 0.9, where 1 is the maximum)
# Method in brief: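 First, HepG2 cells receive multiple GAL4-UAS reporter units and the chimeric receptor. They are then dosed for 24 h, after which RNA is reverse-transcribed, amplified, labelled, HpaI-cut and sized by capillary electrophoresis; gain relative to DMSO is scored.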
# [19] = read-out: Human Leukocyte Antigen - DR isotype (HLADR), HLA-DRA (gene 3122); assay: BSK_3C_HLADR: BioMAP Diversity Plus: 3C Assay for Human Leukocyte Antigen - DR isotype (HLADR) Biomarker Activity (AID 2283019); details: primary human endothelial cells (HUVEC); actives raise or lower the signal;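 for outcome: ELISA of cell-surface HLA-DR on HUVEC 24 h after dosing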
# Method in brief: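 Endothelial cells from human umbilical vein are treated with test chemical; after 24 h, HLA-DR levels are measured by ELISA. Data are fitted in both directions using DMSO as the baseline.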
# [20] = target: human RAR-related Orphan Receptor gamma (RORg), RORC (gene 6097) (UniProt P51449); assay: ATG_RORg_TRANS: Attagene TRANS-FACTORIAL HepG2 Assay for human RAR-related Orphan Receptor gamma (RORg) (AID 2283011; active = hit-call score of the fitted dose curve at least 0.9, where 1 is the maximum;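 for AC50: potency for induction of reporter transcripts above DMSO so activators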)
# Method in brief: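 Activity is scored as increase in GAL4-UAS reporter mRNA over DMSO, detected by fluorescent RT-PCR and capillary electrophoresis in HepG2 cells transiently expressing a RORg-Gal4 chimera, 24 h after dosing.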
# Sequence of Retinoic acid receptor RXR-alpha (Homo sapiens) (P19793 whole entry, looked up, the tested form may be a part): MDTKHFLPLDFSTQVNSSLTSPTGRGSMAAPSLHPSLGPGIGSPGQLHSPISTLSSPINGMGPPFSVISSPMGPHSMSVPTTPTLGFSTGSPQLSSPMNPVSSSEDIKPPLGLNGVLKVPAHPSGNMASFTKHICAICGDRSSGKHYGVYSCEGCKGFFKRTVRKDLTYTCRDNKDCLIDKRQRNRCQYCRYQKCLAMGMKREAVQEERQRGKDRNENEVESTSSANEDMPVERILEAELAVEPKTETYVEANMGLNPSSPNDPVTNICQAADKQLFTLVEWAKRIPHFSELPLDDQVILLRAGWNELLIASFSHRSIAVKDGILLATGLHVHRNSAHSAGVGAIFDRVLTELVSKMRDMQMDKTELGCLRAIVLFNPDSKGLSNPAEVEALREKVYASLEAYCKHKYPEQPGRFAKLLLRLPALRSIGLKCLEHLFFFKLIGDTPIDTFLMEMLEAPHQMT
# Sequence of E-selectin (Homo sapiens) (P16581 whole entry, looked up): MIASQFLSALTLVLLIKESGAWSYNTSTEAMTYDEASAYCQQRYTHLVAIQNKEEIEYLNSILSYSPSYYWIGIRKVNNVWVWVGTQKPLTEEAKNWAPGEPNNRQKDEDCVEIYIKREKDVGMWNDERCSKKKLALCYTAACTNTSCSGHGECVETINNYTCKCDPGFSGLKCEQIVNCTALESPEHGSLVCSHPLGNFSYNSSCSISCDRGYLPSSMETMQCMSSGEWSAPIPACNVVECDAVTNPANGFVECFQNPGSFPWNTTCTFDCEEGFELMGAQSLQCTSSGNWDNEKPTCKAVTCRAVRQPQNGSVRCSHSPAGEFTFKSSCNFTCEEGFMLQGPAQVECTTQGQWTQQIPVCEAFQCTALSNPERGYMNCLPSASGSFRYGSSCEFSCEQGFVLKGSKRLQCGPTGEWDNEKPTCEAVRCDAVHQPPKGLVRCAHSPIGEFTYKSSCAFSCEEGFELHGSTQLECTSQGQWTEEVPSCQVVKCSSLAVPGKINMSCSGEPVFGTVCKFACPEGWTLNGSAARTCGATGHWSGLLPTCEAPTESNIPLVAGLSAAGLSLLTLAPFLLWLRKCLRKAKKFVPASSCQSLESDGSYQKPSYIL
# Sequence of human RAR-related Orphan Receptor gamma (RORg), RORC (gene 6097) (P51449 whole entry, looked up, the tested form may be a part): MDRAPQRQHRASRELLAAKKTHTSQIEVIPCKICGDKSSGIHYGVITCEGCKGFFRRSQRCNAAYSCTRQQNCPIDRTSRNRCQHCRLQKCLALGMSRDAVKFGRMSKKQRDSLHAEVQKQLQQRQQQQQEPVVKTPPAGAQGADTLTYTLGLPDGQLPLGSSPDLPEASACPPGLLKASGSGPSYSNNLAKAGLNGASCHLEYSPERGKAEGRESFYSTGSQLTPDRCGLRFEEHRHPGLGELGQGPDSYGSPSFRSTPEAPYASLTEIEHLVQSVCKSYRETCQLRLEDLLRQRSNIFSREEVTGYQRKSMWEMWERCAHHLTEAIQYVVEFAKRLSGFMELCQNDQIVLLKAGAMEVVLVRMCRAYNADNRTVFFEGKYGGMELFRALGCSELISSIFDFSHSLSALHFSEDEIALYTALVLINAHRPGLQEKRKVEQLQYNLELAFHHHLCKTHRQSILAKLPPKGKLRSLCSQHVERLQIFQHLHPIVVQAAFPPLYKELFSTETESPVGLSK
# Sequence of human Vitamin D Receptor (VDR), VDR (gene 7421) (P11473 whole entry, looked up, the tested form may be a part): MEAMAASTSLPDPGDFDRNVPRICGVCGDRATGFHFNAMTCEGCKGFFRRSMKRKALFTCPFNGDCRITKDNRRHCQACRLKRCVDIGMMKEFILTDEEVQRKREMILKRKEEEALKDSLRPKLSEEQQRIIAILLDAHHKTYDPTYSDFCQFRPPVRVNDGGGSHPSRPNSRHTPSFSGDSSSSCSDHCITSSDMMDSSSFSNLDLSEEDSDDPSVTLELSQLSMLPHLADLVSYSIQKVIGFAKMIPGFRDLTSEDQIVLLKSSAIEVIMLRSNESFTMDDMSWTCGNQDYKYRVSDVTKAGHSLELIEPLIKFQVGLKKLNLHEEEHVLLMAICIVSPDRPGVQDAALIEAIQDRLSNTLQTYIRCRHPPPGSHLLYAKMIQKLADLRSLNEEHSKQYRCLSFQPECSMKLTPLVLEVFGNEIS
# Sequence of human Retinoid X Receptor beta (RXRb), RXRB (gene 6257) (P28702 whole entry, looked up, the tested form may be a part): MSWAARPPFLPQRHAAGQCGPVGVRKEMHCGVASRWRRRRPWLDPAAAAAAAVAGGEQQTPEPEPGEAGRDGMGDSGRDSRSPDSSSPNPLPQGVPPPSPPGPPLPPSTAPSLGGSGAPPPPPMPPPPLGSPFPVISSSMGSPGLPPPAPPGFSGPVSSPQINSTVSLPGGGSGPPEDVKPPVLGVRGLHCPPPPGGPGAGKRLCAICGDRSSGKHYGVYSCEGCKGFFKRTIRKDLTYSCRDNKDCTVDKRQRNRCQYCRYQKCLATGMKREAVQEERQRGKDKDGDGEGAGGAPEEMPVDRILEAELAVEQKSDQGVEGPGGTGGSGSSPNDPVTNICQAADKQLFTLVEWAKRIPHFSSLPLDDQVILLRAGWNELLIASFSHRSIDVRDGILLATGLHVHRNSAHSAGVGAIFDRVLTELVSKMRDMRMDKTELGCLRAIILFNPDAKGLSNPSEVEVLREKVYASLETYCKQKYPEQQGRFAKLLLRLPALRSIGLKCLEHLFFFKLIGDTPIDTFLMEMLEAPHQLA
# Sequence of human Thyroid Receptor alpha (THRa1), THRA (gene 7067) (P10827 whole entry, looked up, the tested form may be a part): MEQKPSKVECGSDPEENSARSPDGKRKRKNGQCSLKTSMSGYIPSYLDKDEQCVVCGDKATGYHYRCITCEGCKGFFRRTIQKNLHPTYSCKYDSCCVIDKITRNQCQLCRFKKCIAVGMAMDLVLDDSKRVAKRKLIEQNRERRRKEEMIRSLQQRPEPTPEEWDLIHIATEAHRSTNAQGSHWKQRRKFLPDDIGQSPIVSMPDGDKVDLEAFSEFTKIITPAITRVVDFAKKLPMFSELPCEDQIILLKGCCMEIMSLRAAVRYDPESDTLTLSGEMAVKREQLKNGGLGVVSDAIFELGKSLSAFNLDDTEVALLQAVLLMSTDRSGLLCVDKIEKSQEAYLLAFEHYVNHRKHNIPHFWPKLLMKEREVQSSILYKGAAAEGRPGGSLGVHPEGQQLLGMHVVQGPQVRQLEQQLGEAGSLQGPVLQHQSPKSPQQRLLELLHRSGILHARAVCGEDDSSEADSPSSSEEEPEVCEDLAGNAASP
# Sequence of human RAR-related Orphan Receptor beta (RORb), RORB (gene 6096) (Q92753 whole entry, looked up, the tested form may be a part): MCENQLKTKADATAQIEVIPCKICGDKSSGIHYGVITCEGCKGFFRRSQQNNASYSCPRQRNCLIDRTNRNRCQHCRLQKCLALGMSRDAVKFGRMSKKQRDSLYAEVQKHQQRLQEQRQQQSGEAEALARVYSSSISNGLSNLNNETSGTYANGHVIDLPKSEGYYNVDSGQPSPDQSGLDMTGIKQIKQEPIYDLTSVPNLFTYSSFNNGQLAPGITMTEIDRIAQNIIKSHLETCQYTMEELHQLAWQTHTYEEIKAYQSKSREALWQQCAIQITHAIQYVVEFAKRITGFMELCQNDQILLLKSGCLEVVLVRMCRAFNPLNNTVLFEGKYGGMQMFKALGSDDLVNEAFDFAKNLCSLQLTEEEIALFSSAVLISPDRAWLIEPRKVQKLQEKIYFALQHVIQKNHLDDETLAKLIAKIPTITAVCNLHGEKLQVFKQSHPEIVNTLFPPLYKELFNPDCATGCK
compound,measurement,setting,value
C[C@@H](Oc1ccc(CNC(=O)c2cccnc2Oc2ccc3c(c2)OCO3)c(F)c1)C(=O)O,outcome,[1],inactive
same,outcome,[3],inactive
same,outcome,[18],inactive
same,outcome,[4],inactive
same,outcome,[5],inactive
same,outcome,[6],inactive
same,outcome,[7],inactive
same,outcome,[19],inactive
same,outcome,[8],inactive
same,outcome,[9],inactive
same,outcome,[11],inactive
same,outcome,[12],inactive
same,outcome,[13],inactive
same,outcome,[14],inactive
same,outcome,[15],inactive
same,outcome,[16],inactive
same,outcome,[17],inactive
NCC(F)(F)C(F)(F)C(F)(F)C(F)(F)F,outcome,[1],inactive
same,outcome,[20],inactive
same,outcome,[2],inactive
same,outcome,[3],inactive
same,outcome,[18],inactive
same,outcome,[4],inactive
same,outcome,[5],inactive
same,outcome,[6],inactive
same,outcome,[7],inactive
same,outcome,[19],inactive
same,outcome,[8],inactive
same,outcome,[9],inactive
same,outcome,[10],inactive
same,outcome,[11],inactive
same,outcome,[12],inactive
same,outcome,[14],inactive
same,outcome,[15],inactive
same,outcome,[16],inactive
same,AC50,[17],5.95 µM (active)
same,outcome,[17],inactive
COS(C)(=O)=O,outcome,[1],inactive
same,outcome,[20],inactive
same,outcome,[2],inactive
same,outcome,[3],inactive
same,outcome,[4],inactive
same,outcome,[5],inactive
same,outcome,[6],inactive
same,outcome,[7],inactive
same,outcome,[8],inactive
same,outcome,[9],inactive
same,outcome,[10],inactive
same,outcome,[11],inactive
same,outcome,[12],inactive
same,outcome,[13],inactive
same,outcome,[14],inactive
same,outcome,[15],inactive
same,outcome,[16],inactive
same,outcome,[17],inactive
COc1cc(C(C)C)c2c(c1)S(=O)(=O)N(COc1cc(=O)n3cccc(OCCN4CCCCC4)c3n1)C2=O,AC50,[1],3.53 µM (active)
same,AC50,[20],3.78 µM (active)
same,outcome,[2],inactive
same,outcome,[18],inactive
same,AC50,[4],6.54 µM (active)
same,AC50,[5],8.48 µM (active)
same,outcome,[6],inactive
same,outcome,[7],inactive
same,outcome,[8],inactive
same,outcome,[9],inactive
same,outcome,[10],inactive
same,outcome,[11],inactive
same,outcome,[12],inactive
same,outcome,[13],inactive
same,AC50,[14],5 µM (active)
same,outcome,[15],inactive
same,AC50,[16],8.23 µM (active)
same,outcome,[17],inactive
O=S(=O)(O)CCC(F)(F)C(F)(F)C(F)(F)C(F)(F)C(F)(F)C(F)(F)F,outcome,[1],inactive
same,outcome,[20],inactive
same,outcome,[18],inactive
same,outcome,[4],inactive
same,outcome,[5],inactive
same,outcome,[6],inactive
same,outcome,[7],inactive
same,outcome,[19],inactive
same,outcome,[8],inactive
same,outcome,[9],inactive
same,outcome,[10],inactive
same,outcome,[11],inactive
same,AC50,[12],45.5 µM (active)
same,outcome,[12],inactive
same,outcome,[14],inactive
same,outcome,[15],inactive
same,outcome,[16],inactive
same,outcome,[17],inactive
O=C(O)c1ccc2c(c1)nc(C(=O)NC1CCN(C3CC3)CC1)n2Cc1cc(-c2ccc(Cl)s2)on1,outcome,[1],inactive
same,outcome,[20],inactive
same,outcome,[4],inactive
same,outcome,[5],inactive
same,outcome,[6],inactive
same,outcome,[7],inactive
same,AC50,[19],1.6 µM (active)
same,outcome,[8],inactive
same,outcome,[9],inactive
same,outcome,[11],inactive
same,outcome,[12],inactive
same,outcome,[13],inactive
same,AC50,[14],0.952 µM (active)
same,outcome,[15],inactive
same,outcome,[16],inactive
same,outcome,[17],inactive
